Source: PubChem BioAssay (several laboratories)
PrP UTR inh – suppresses PrP 5' UTR mRNA reporter expression. cell-based PrP 5' UTR mRNA reporter, plate reader. 340,000 tested, 0.35% active. inhibition, % (concentration not given with the values). AID 488862; in the data active = inhibition above about 52%; also: 0 = median of the neutral control wells
Sa ugtP lethal – growth inhibition of S. aureus ugtP deletion strain; S. aureus RN4220 ugtP deletion, OD600 growth, 16 h; growth inhibition, % (no concentration beside the values); 330,000 tested, 0.54% active; in the data active = growth inhibition above about 68%;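 also: plate controls were untreated wells for no effect and antibiotic for full effect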
PfHsp40 rescue – rescue of PfHsp40-mediated yeast toxicity. 340,000 tested, 0.68% active. S. cerevisiae expressing PfHsp40, growth rescue, ATP luminescence. AID 504582. growth rescue, % at 12.5 µM; in the data active = growth rescue above about 28%, passing the limit was not always enough; inconclusive = no clear call, values can overlap the other calls;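 also: yeast W303a lacking pdr1 and pdr3 grown in galactose medium; growth measured after three days at 30 °C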
RN4220 kill – S. aureus RN4220 growth inhibition | OD600, 16 h | inhibition, % (test concentration not listed) | AID 1259311 | 330,000 tested, 0.33% active; in the data active = inhibition above about 85%;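 also: plate controls were untreated cells for no effect and reference antibiotic for full effect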
TcdB GH inh – blocks C. difficile toxin B glycohydrolase activity. P18177. TcdB glycohydrolase enzymatic assay, plate reader. inhibition, % at 9.99 µM. 350,000 tested, 0.24% active; in the data active = inhibition above about 10%
PrP 5UTR single – prion 5' UTR mRNA inhibition, cherry-pick retest; shares compounds with PrP UTR inh; cell-based prion protein 5' UTR reporter, plate reader; inhibition, % at 2.5 µM; 1,100 tested, 48% active; in the data active = inhibition above about 54%; inconclusive = no clear call, values can overlap the other calls
* = called active by the depositor; ? = inconclusive; · = no result shown. Compounds with a hit are over-represented: about 1.2% of the library has one in this group of screens.

SMILES	PrP UTR inh	Sa ugtP lethal	PfHsp40 rescue	RN4220 kill	TcdB GH inh	PrP 5UTR single
C[C@@H]1CN([C@H](C)CO)C(=O)c2c(c3ccccc3n2C)-c2ccccc2CO[C@H]1CN(C)CC1CC1	·	·	·	·	-6	·
CC(C)C(=O)Nc1cccc(NC(=S)NC(=O)c2ccc3c(c2)OCO3)c1	-41	-2	1	3	0	·
CN1/C(=C\C(=O)c2cccs2)C(C)(C)c2ccccc21	-33	-1	153*	20	·	·
O=C(O)c1ccc(/C=N/NC(=S)NCCN2CCOCC2)cc1	10	·	0	·	11*	·
CC1=C(N2CC2)C(=O)C(CO)=C(N2CC2)C1=O	98*	·	1	·	-1	97*
CC(=O)NN1C(=O)c2ccccc2NC1c1ccc([N+](=O)[O-])o1 (stereo not drawn)	61*	3	0	18	-1	4
COC(=O)C1=C(C(=O)OC)C2N(C)c3ccccc3[C@@]23CC(C(=O)OC)N(C(=O)c2ccc(Br)cc2)C3=N1 (stereo partly drawn)	·	-4	·	-1	·	·
Cc1cc(C(=O)COc2cccnc2[N+](=O)[O-])c(C)n1-c1ccccc1	58*	·	0	·	0	?
COc1ccccc1-c1cn(CC[C@@H]2CC[C@@H](NC(=O)Cc3ccccn3)[C@@H](CO)O2)nn1	·	·	·	·	-2	·
O=C(C[C@@H]1C[C@H]2c3cc(NC(=O)Nc4ccc(C(F)(F)F)cc4)ccc3O[C@H]2[C@@H](CO)O1)NCc1cc(F)ccc1F	·	·	·	·	-13	·
COCc1[nH]nc2c1C(c1ccsc1)C(C#N)=C(N)O2 (stereo not drawn)	-26	-6	-1	4	·	·
COc1ccc(Sc2nc(-c3ccccn3)ncc2OC)cc1	2	3	?	1	5	·
CCOC(=O)Cc1csc(NN=Cc2ccc(Cl)cc2)n1	·	9	·	9	·	·
O=S(=O)(Nc1ccc(S(=O)(=O)Nc2ccccc2)cc1)c1ccccc1	-10	15	0	-5	·	·
O=Cc1cn(Cc2cccc([N+](=O)[O-])c2)c2ccccc12	71*	-9	4	-1	1	16
Cc1cc(NC(=O)CSc2nnc(-c3ccco3)n2C)no1	88*	-2	-1	1	3	7
Cc1cc(OCCCCN2C(=O)NC(C)(C)C2=O)ccc1[N+](=O)[O-]	4	6	-1	3	1	·
CC(=NNC(=O)C(=O)NN=C(C)c1ccccc1)c1ccccc1	·	6	·	5	·	·
COc1ccc(S(=O)(=O)n2nc(-c3cc(OC)c(OC)c(OC)c3)cc2N)cc1OC	-16	4	-1	3	1	·
CC(C)(C)c1cc(C(=O)NN=Cc2ccc(O)cc2)n(-c2ccccc2)n1	·	10	·	6	·	·
COC(=O)C1=C(c2c(C)noc2C)CC2CCC1N2C(=O)N1CCC(O)(c2ccc(Cl)cc2)CC1 (stereo not drawn)	·	0	·	6	·	·
S=C(NCc1ccco1)NN=Cc1ccncc1	·	8	·	4	·	·
Cc1sc(NC(=S)NC(=O)CCc2ccccc2)c(C(N)=O)c1C	54*	14	-2	5	0	81*
COCC#Cc1ccc2c(c1)O[C@H](CN(C)Cc1ccc(F)cc1)[C@@H](C)CN([C@@H](C)CO)S2(=O)=O	·	·	·	·	2	·
N/C(=N\OC(=O)c1ccccc1Cl)c1ccccn1	76*	-1	0	4	2	71*
SMILES	PrP UTR inh	Sa ugtP lethal	PfHsp40 rescue	RN4220 kill	TcdB GH inh	PrP 5UTR single
O=C(NN=Cc1ccco1)C1CC1(c1ccccc1)c1ccccc1 (stereo not drawn)	·	-13	·	-4	·	·
C[C@@H]1CCCCO[C@@H](CN(C)S(=O)(=O)c2cccs2)[C@H](C)CN([C@@H](C)CO)C(=O)c2cc(NS(=O)(=O)c3cn(C)cn3)ccc2O1	·	·	·	·	1	·
CC(C)NC(=O)N(C)C[C@H]1Oc2cc(C3=CCCC3)ccc2S(=O)(=O)N([C@H](C)CO)C[C@H]1C	·	·	·	·	-1	·
CC(=O)NCCc1ccc(C(=O)COC(=O)C2CCCCC2)cc1	72*	-1	3	-3	2	34
COc1cccc(S(=O)(=O)Nc2ccc3c(c2)[C@@H]2C[C@@H](CC(=O)NCCc4ccccc4)O[C@@H](CO)[C@@H]2O3)c1	·	·	·	·	1	·
O=C(c1oc(=O)c2ccccc2c1-c1ccccc1)N1CCC(O)CC1	68*	4	0	1	1	-21
Cc1ccc(-c2cc(-c3ccccc3C)[nH]n2)c(O)c1	-105	19	?	-5	·	·
CC(=O)OC1C(=O)OCC23CCC4(C)OC4C2OC2CC(OC(=O)C=CC=CC(=O)OCCC1C)C3(C)C21CO1 (stereo not drawn)	94*	·	·	·	0	95*
O=C(COc1ccccc1Cl)Nc1ccc(CN2CCCCC2)cc1	66*	4	0	11	1	-24
CN1CCN(c2ccc(NC(=O)N3CCc4ccccc43)cc2)CC1	64*	3	-2	-3	1	?
O=C(O)c1cccc(N/N=C/c2cccs2)c1	65*	·	0	·	-3	63*
C[C@]12CCC(=O)C[C@@H]1CC[C@@H]1[C@@H]2CC[C@]2(C)C=CC[C@@H]12	66*	·	0	·	1	9
COc1ccccc1C(=O)Nc1nc2ccccc2[nH]1	92*	·	1	·	0	93*
N=c1ccn2c(n1)O[C@H]1[C@@H](CO)[C@H](O)O[C@H]12	52*	·	-1	·	1	38
O=C(O)Cc1sc(Nc2ccccc2)nc1-c1ccc(Cl)cc1	57*	0	2	-4	0	-1
CC(=NNc1cccc(C(F)(F)F)c1)c1ccc(O)cc1	·	1	·	1	·	·
CCOC(=O)Cc1c(Sc2ccccc2)c2ccccc2n1C	-3	95*	0	-9	0	·
Cc1cccc(C)c1OCc1n[nH]c(=S)o1	73*	0	0	19	·	-25
CC(O)C1C=CC=CC(=O)OC2CC3OC4C5OC5(C)CCC4(COC(=O)C4OC4(C)C(O)CO1)C2(C)C31CO1 (stereo not drawn)	83*	·	·	·	3	82*
CCCNC(=O)N1[C@@H]2c3ccc(-c4cccc(OC)c4)c(=O)n3C[C@H]1[C@H](CO)[C@H]2C(=O)NC1CCC1	·	·	·	·	-3	·
C=CCn1c(C)cc(C2=NNC(=Nc3ccc(C)cc3)SC2)c1C	-22	4	-1	7	0	·
Cc1cc(C(=O)Nc2cnc3ccccc3c2)ccc1[N+](=O)[O-]	-80	6	-1	3	0	·
